Common to all, as to test: NCI-60 one-dose screen, 48 h (100 = growth as untreated, 0 = no growth, -100 = all killed)
Holding throughout (conditions): 10 µM unless noted

The subject of assay [1] is SK-MEL-2 melanoma.
Assay [2] has as its system EKVX NSCLC.
Assay [3] deals with SN12C renal.
The test system of assay [4] is UO-31 renal.
The subject of assay [5] is TK-10 renal.
The subject of assay [6] is ACHN renal.
For assay [7], the system named is CAKI-1 renal.
The subject of assay [8] is A498 renal.
Assay [9] has as its system CCRF-CEM leukemia.
Assay [10] deals with MOLT-4 leukemia.

Structures are written as SMILES. About 83,000 compounds went through this panel and 20% of them were active in at least one assay; those are over-represented in the sample as a whole.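 Results are percent growth after 48 hours of single-concentration exposure. 100 means growth as in untreated cells, lower positive values show inhibition; negative values down to -100 show cell death.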 Unmarked numbers belong to inactive results. The source made the active and inactive calls. The calls were made as follows: active = growth percent below 10; inactive = the rest.

As for `OC(COCc1ccccc1)COCc1ccccc1`, the growth was 111% in [1]; 91.5% in [2]; 104% in assay [3]; 91.6% in assay [4]; 109% in assay [5]; 99% in [6]. The growth in assay [7] was 96.5%; in assay [8] it was 89.7%; in [9], 99.5%; in assay [10] it was 96.4%.
Turning to `O=S1(=O)NCCN1CCNc1nccc(-c2c(-c3cccc(O)c3)nc3sccn23)n1`, the growth is 72.1% in assay [1]; 111% in assay [2]; 95.2% in [3]; 116% in assay [4]; 130% in assay [5]; 97% in [6]. Moreover, the growth is 80.8% in [7], 118% in assay [8], 88.1% in [9] and 110% in assay [10].
Turning to `O=S1(=O)NCCCN1CCNc1nccc(-c2c(-c3cccc(O)c3)nc3sccn23)n1`, the growth in assay [1] is 29.4%; in assay [2] it was 141%; in [3], 43.4%; in [4], 94.1%; in assay [5] it was 121%; in assay [6], 50.5%. Further, the growth in assay [7] was 67.4%; in assay [8], 98.9%; in assay [9], 60.1%; in assay [10], 65.2%.
`CC1(C)CN(CCNc2nccc(-c3c(-c4cccc(O)c4)nc4sccn34)n2)S(=O)(=O)N1`: the growth in assay [1] is 24.1%; in assay [2], 108%; in assay [3], 57.6%; in assay [4], 60.5%; in [5], 119%; in assay [6], 39.4%. Also, the growth in assay [7] is 32.5%; in assay [8] it was 81.7%; in assay [9], 49.6%; in assay [10], 71.8%.
As to `COc1ccc(-c2cnc(-c3ccncc3-c3cccc(OC)c3)o2)cc1`, the growth is 5.27% (active) in assay [1]; 58.1% in assay [2]; 15% in assay [3]; 42.6% in assay [4]; 30.5% in [5]; 17.1% in [6]. Also, the growth in assay [7] was 32%; in assay [8], 35.3%; in assay [9] it was 3.12% (active); in assay [10], 11.5%.
With `C/C(=N\Nc1ccc([N+](=O)[O-])cn1)c1ccc(N)cc1`, the growth in assay [1] is 100%; in [2] it was 109%; in assay [3] it was 94.8%; in [4], 87.7%; in assay [5] it was 105%; in assay [6] it was 97.8%. The growth in [7] is 101%; in assay [8] it was 82.4%; in assay [9] it was 96.3%; in assay [10], -11.7% (active).
As to `COc1cccc(N2CCN(c3ncnc4cc[nH]c34)CC2)c1`, the growth was 64.7% in [1]; 50.1% in assay [2]; 85.5% in [3]; 65% in [4]; 52.8% in [5]; 59.6% in [6]. Further, the growth in assay [7] is 71.6%; in assay [8], 41.3%; in [9], 60.9%; in assay [10], 29.6%.
Regarding `Cc1nn(-c2cccc(Cl)c2)c(C)c1N=Nc1ccc(Br)cc1`, the growth is 102% in [1]; 87.5% in [2]; 94.4% in [3]; 86.5% in [4]; 90.1% in assay [5]; 92% in assay [6]. Besides, the growth in assay [7] was 86.7%; in [8], 83%; in assay [9] it was 97.3%; in [10], 98.9%.
`COCc1nc(NS(=O)(=O)c2ccc(N)cc2)nc(C)c1Br`: the growth in assay [1] is 96.6%; in assay [2] it was 95.9%; in assay [3], 108%; in [4] it was 95.4%; in assay [5], 93.1%; in assay [6], 102%. The growth in [7] was 102%; in [8], 118%; in assay [9], 103%; in [10], 103%.
Take `COc1cc(/C=C\c2cc(/C=C\c3ccc(O)c(OC)c3)n(C(=O)Nc3ccc(C(F)(F)F)cc3)n2)ccc1O`: the growth in assay [1] was 84.5%; in [2] it was 61.3%; in assay [3], 36.9%; in [4], 42.9%; in assay [5], 77.7%; in [6], 65.8%. In addition, the growth in assay [7] is 55%; in assay [8], 108%; in assay [9] it was 3.42% (active); in [10], 11.1%.
Turning to `CC(C)=CC[C@@H]1CC2(CC=C(C)C)C(=O)C(OC3(C(=O)c4ccccc4)C(=O)C4(CC=C(C)C)C[C@@H](CC=C(C)C)C(C)(C)C(CC=C(C)C)(C4=O)C3=O)(C(=O)c3ccccc3)C(=O)C(CC=C(C)C)(C2=O)C1(C)C` (stereo not given in full), the growth was -46.8% (active) in assay [1]; 2.26% (active) in assay [2]; -17.9% (active) in [3]; -7.33% (active) in assay [4]; 3.06% (active) in [5]; 4.64% (active) in assay [6]. The growth in assay [7] is 11.5%; in [8] it was -58% (active); in assay [9], 3.78% (active); in [10], -11.9% (active).
On to `CCCNCCC(C)=O`, for which the growth in assay [1] was 118%; in assay [2] it was 89.6%; in assay [3] it was 102%; in assay [4], 92.4%; in assay [5], 101%; in [6], 106%. For the same compound, the growth is 106% in assay [7], 94.2% in assay [8], 107% in [9] and 112% in assay [10].
For the compound `O=C(c1ccc(OCCN2CCCCC2)cc1)c1c(-c2ccc(O)cc2)sc2cc(O)ccc12`, the growth in [1] was 102%; in [2] it was 83.3%; in assay [3], 80.4%; in assay [4] it was 67.1%; in assay [5], 129%; in assay [6], 91.5%. For the same compound, the growth in [7] was 76%; in assay [8], 90.9%; in assay [9] it was 59.7%; in [10], 76.3%.
Regarding `CN(C)c1nc(-c2ccco2)n2nc(-c3ccc(Cl)cc3)cc2n1`, the growth was 99.2% in assay [1]; 84.2% in assay [2]; 86.6% in assay [3]; 20.7% in assay [4]; 23.1% in assay [5]; 28.5% in assay [6]. In addition, the growth in assay [7] was 74.1%; in assay [8], 75.8%; in assay [9], 86.7%; in assay [10], 86.8%.
For `COC(=O)C(Br)(C(=O)OC)C(Br)C(Br)C(Br)c1ccccc1` (stereo not given), the growth in [1] is 83.6%; in [2], 105%; in assay [3] it was 96.7%; in assay [4], -8.98% (active); in assay [5] it was -45.2% (active); in assay [6], -70% (active). For the same compound, the growth in assay [7] is -69.6% (active); in assay [8], 101%; in assay [9], 0.438% (active); in assay [10], 50.1%.
In the case of `O=c1c2cc(Br)cc(Br)c2nc(-c2ccc(Cl)cc2)n1/N=C/c1cccc(F)c1`, the growth in assay [1] was 59.8%; in assay [2] it was 59.2%; in assay [3], 53.5%; in assay [4], 19.7%; in assay [5], 22.3%; in assay [6] it was 10.8%. Moreover, the growth was 14.5% in [7], 101% in [8], 48.8% in assay [9] and 64.8% in [10].

Source of the values: PubChem BioAssay (NCI).
